# Screening data: PubChem, several laboratories
# This is a sample that favours compounds with a hit; in the whole collection about 4% have one here.
# ADAM10 inh: ADAM10 inhibition, QFRET primary screen. O14672. recombinant ADAM10, EDANS/DABCYL FRET peptide cleavage, 3 h. inhibition, % at 7 µM. hit rate 0.62% among 370,000;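 active = inhibition above a per-campaign cutoff equal to the mean of compounds falling between control-based bounds plus 3 SD, cut at about 20% in these data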;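 also: 0% = DMSO wells while the 100% control is not disclosed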
# ADAM17 inh: inhibits human ADAM17; P78536; recombinant ADAM17, EDANS/DABCYL FRET peptide cleavage; inhibition, % at 6.95 µM; hit rate 0.83% among 370,000; AID 720648;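 active = inhibition above the mean of compounds lying between control limits plus 3 SD, set per campaign, cut at about 8.5% in these data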;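 also: 0% = DMSO-only wells as the low control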
# Target sequence (P78536 215-824 limits assumed): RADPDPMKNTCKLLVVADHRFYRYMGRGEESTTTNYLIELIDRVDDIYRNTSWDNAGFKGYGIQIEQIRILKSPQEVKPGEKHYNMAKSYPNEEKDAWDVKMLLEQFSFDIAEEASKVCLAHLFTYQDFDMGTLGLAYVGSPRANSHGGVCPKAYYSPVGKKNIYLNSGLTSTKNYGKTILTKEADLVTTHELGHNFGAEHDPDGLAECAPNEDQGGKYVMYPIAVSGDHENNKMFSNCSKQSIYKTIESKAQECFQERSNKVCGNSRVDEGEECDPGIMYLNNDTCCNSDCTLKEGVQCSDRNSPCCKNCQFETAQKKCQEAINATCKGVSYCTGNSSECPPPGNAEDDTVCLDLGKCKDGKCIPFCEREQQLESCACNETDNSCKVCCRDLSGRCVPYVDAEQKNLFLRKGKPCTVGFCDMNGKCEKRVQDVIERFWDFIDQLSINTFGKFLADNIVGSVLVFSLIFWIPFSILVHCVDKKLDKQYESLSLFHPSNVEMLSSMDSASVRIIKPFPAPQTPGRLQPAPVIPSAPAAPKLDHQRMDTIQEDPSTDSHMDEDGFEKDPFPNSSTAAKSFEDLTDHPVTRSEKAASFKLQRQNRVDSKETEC
# GRIN3A LBD mod: NR3A (human) ligand-binding domain modulation. hit rate 2.5% among 340,000. NR3A LBD differential scanning fluorimetry, Tm shift; 0% = protein alone, 100% = glycine-bound protein. Tm shift relative to glycine control, % at 25 µM;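 active = melting temperature shift of at least 10% of the positive control shift, at one fixed dose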
# FAS TE block: blocks the thioesterase domain of human fatty acid synthase | P49327 | recombinant FAS-TE, OMFH fluorogenic substrate, fluorescence endpoint | inhibition, % at 15 µM | hit rate 0.67% among 360,000 | AID 602261;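 active = compounds whose normalised, plate-corrected inhibition of enzyme fluorescence in the single-dose primary screen is 50% or more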;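 also: 0% = DMSO with enzyme and 100% = substrate without enzyme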
# aDG glyco act: increases alpha dystroglycan glycosylation. Pro5-aDG cells, alpha-DG glycosylation AlphaScreen (IIH6); 0% Pro5, 100% B10-LARGE cell signal. activation, % at 10 µM. hit rate 0.22% among 360,000;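 active = activation of at least 8% versus controls, or a plate z-score of at least 8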;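 also: Pro5 are CHO cells carrying HIG-tagged alpha-DG that lacks glycosylation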
# * = called active by the depositor; i = inactive; x = no result given.
SMILES,ADAM10 inh,ADAM17 inh,GRIN3A LBD mod,FAS TE block,aDG glyco act
CCCCNC(=O)c1onc(CSc2ccc(F)cc2)c1C(=O)O,8.6,-1.8,-3.3,-5.0,0.1
Cc1cc(C)cc(N(CC(=O)Nc2ccc(-c3nc4ccc(C)cc4s3)cc2)S(C)(=O)=O)c1,-189.2,-51.2,25.9*,18.1,0.9
O=C(Nc1nc(-c2ccc(S(=O)(=O)N3CCCC3)cc2)cs1)c1cccs1,4.7,3.3,1.4,52.0*,0.7
O=C(CSc1nnc2c(n1)[nH]c1ccc(S(=O)(=O)N3CCOCC3)cc12)Nc1ccc(F)c(F)c1,4.6,1.7,35.4*,-9.3,0.0
O=C1CCCN2N=C(SCC(=O)Nc3cccc(Cl)c3)SC2=N1,2.5,-2.1,-3.8,-0.6,0.4
Cc1nnc(NCCc2ccccc2)[nH]c1=O,1.4,0.7,0.9,-7.5,-0.1
CNNC(=S)Nc1cccc(C(F)(F)F)c1,6.2,4.0,-0.6,-4.4,-0.2
O=C(NCCN1CCCC1)C1CC(=O)N(C2CCCCC2)C1 (configuration not stated),-1.7,0.0,19.5*,-6.4,-0.1
COc1ccc(C(=O)NCc2cnn(C)c2)cc1OC1CCN(C(C)C)CC1,1.4,-3.9,0.3,-7.1,0.1
CCc1ccc2[nH]c3nc(N/N=C/c4ccc(O)cc4O)nnc3c2c1,4.5,-1.5,19.2*,1.0,-0.1
CCOc1ccc(S(=O)(=O)Nc2cc(SCC(=O)O)c(O)c3ccccc23)cc1,-6.3,-4.9,-7.6,3.2,3.9*
COC(=O)N1CCCC(c2cc(C(=O)Nc3ccccc3Cl)no2)C1 (configuration not stated),0.9,1.7,x,4.7,-0.1
CN(Cc1ccon1)C(=O)CC1C(=O)NCCN1Cc1ccc(F)c(F)c1 (configuration not stated),x,x,3.1,-3.5,0.1
O=C(NNC(=S)NC(=O)c1ccccc1[N+](=O)[O-])c1ccccc1[N+](=O)[O-],3.9,-1.3,0.1,-2.4,-0.2
CCCOC(=O)c1c(-c2ccc(OC)cc2)oc2ccc(-c3ccc(OC)nc3)cc12,-23.2,-4.9,14.8*,16.6,-0.1
S=C(NCc1ccc2c(c1)OCO2)Nc1ccc(-c2nc3ccccc3[nH]2)cc1,-20.4,-0.5,26.4*,21.9,1.5
COC(=O)[C@H](CC(C)C)NC(=O)Cn1cnc2c(OCc3ccccc3)ncnc21,-9.0,-4.1,97.3*,-1.3,-0.4
CCC(C)C(NC(=O)OCc1ccccc1)C(=O)NCC(c1ccccc1)N(C)C (configuration not stated),8.1,-3.1,-0.4,-4.6,0.1
COC(=O)c1cnn(-c2ccc(C)c(C)c2)c1-n1cccc1,-4.0,-3.7,11.1*,9.4,0.1
Nc1ccc(N=Nc2ccccc2)c(N)n1,-29.8,-1.2,5.0,6.0,-0.4
O=C(CN1CCN(c2ccccc2)CC1)Nc1ccccc1Cl,5.5,-1.4,-0.4,20.5,-0.3
CCOC(=O)C1=C(C)N=C2SCCC(=O)N2C1c1cc(Br)ccc1OC (configuration not stated),-5.8,-6.2,2.3,1.5,0.1
COCCn1nnnc1CN1CCN(c2cccc(C(F)(F)F)c2)CC1,5.0,-1.0,2.2,6.4,-0.1
Cc1cccc(C)c1OCc1cc(C(=O)N2CCC(c3ccccc3)CC2)no1,8.2,5.5,0.6,26.6,-0.3
O=C(CN1C(=O)C2CCCCC2C1=O)Nc1nccs1 (configuration not stated),-2.8,-2.9,0.8,-3.8,0.1
SMILES,ADAM10 inh,ADAM17 inh,GRIN3A LBD mod,FAS TE block,aDG glyco act
Cc1ccc(CNC(=O)C(=O)NCC2OCCN2S(=O)(=O)c2ccc(Cl)cc2)cc1 (configuration not stated),1.8,-3.8,-5.3,12.6,0.4
COC(=O)c1ccccc1NC(=O)C1CCC(=O)N1S(=O)(=O)c1ccc(C)cc1 (configuration not stated),13.4,-0.5,-2.0,-1.3,-0.2
Cc1cc(F)ccc1S(=O)(=O)Nc1ccccc1C(=O)Nc1ccccc1-c1nc2ccccc2[nH]1,x,x,18.3*,39.3,0.7
N/C(=N\OC(=O)/C=C/c1ccccc1Cl)c1ccncc1,-2.3,0.4,11.6*,-4.6,0.3
CC(OC(=O)c1ccc(NC(=O)CC#N)cc1)C(=O)Nc1nc(-c2ccccc2)cs1 (configuration not stated),10.6,4.5,20.8*,19.1,-0.1
CC(C)c1nnc(NC(=O)CC23CC4CC(CC(C4)C2)C3)s1,1.9,1.4,1.1,-2.6,0.0
C/C(=N\Nc1ccc([N+](=O)[O-])cc1)c1ccc(O)cc1,8.7,1.6,22.8*,2.5,0.6
O=C(c1ccc([N+](=O)[O-])cc1)N1CCN=C1SCc1ccccc1,7.3,1.4,0.9,6.0,0.1
COc1cc(OC)c2ccc(=O)oc2c1C(CC(=O)N1CCOCC1)c1ccc2c(c1)OCO2 (configuration not stated),-61.5,-11.4,-1.0,-1.6,-0.3
CCOC(=O)c1ccc(NC(=O)CCNS(=O)(=O)c2cc(Br)cnc2N)cc1,-12.9,8.0,15.2*,4.2,-0.2
COc1ccccc1NC(=O)Nc1nc(CC(=O)Nc2ccc(N(C)C)cc2)cs1,11.5,6.1,24.4*,5.6,-0.2
Cc1cccc(S(=O)(=O)c2c(N)n(-c3ccccc3)c3nc4ccccc4nc23)c1,-273.4,-72.2,11.5*,10.7,0.3
CCc1ccccc1NC(=O)C1CCCN(c2nn3c(=O)cc(C)nc3s2)C1 (configuration not stated),-7.4,-2.9,2.2,-2.4,-0.1
CN=c1sc2c(n1C)C(=O)c1ccccc1C2=O,-13.6,-4.3,1.0,-0.9,13.0*
CCc1cc(C(=O)N(CC)CC(=O)Nc2ccc(OC)cc2)sc1C,-10.7,-4.0,-2.2,-4.1,0.1
Cc1cccc(N2CCN(CC(=O)Nc3ccccc3[N+](=O)[O-])CC2)c1C,1.1,-2.1,15.3*,26.5,-0.3
O=C(NCCS(=O)(=O)N1CCN(c2ccc(F)cc2)CC1)c1ccco1,1.3,-0.9,22.2*,-8.0,-0.2
O=C(Cc1ccccc1)NNC(=S)Nc1ccccc1,-5.2,-8.2,-1.4,-4.3,-0.1
CCCN1CCC(=O)N(CCSc2ccc(NC(C)=O)cc2)CC1,-1.6,-3.4,-1.0,-6.3,-0.2
Cc1ccc(S(=O)(=O)N(C)C)cc1NC(=O)C1CCCC1,-4.3,-1.4,-10.6,-13.5,0.3
Cc1cc(C)c(S(=O)(=O)N(CC(=O)NCc2cccnc2)C2CCCCC2)c(C)c1,-6.4,-2.4,-2.2,-3.0,0.2
